# Measured values published in the supplement of paper PMC6555819.
# System: RARg homodimer (NR concentration 270 nM)
# Test: PBM binding z-score (relative to random genomic background probes); higher = stronger binding; sequences stand for … in GC…GCGATTGACAGCGTAGAATGAAGG
# Outline: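 Random background probes are the reference for binding z-scores. These scores derive from regression-normalized fluorescence on custom Agilent 4×180K protein-binding microarrays incubated 1 h with ligand-free nuclear receptor dimers. Binding was detected with antibodies against each partner (one per run).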
row,Sequence,PBM binding z-score
1,CTCGAAATGTCGGTTGAGGTGAGTATACGGATAA,0.341
2,TAGCCTAGGTCATTCAGGGGCCAATATAGAAAGC,4.84
3,CGACCTAGGTCATCCAGGACAGTGAATACATTGA,4.97
4,GCTTGTAGATCAAGGTTGAGAAAGACTAAGCTAA,-0.385
5,GCAGACAGGTGAAACGAAGGTAACTCAGGGTGGC,0.315
6,ATATGCAGGTTAAGGGTCATTCAGGTTGGTTCGC,3.52
7,ATCCCTAGGTAAAGTTCAGTGAAAGATCGATAGA,1.95
8,CATACTGGGCCAAGGTCATTGATCAGTCAAAGCA,3.29
9,CGTCCAAGGTCAATGGTCAGTGAAGAGATGACGG,6.07
10,CCGACTGGGGCAAGGATACCATAACGCACAGCCA,0.802
11,CCTAGTTGGTAAGGAGGTCACACACCGGATATGA,3.06
12,TAGCCTAGGTAATTCAGGGGCCAGTATAGAAAGC,-0.0521
13,CGTCCATGGTCATAGGAGGTCAGTGAAGACAGAT,2.8
14,GGAACGAGGGCAAAGTTGATAACATCTGTCGACG,1.97
15,TCGAGTAGGTTACGAATGGGGCATTCAGCTTTCT,0.405
16,TCGAGTAGCTTAGTCGGGGCATTCAGCCAACATA,-1.05
17,CGAACTAGGTCATCCAGGACAGTGAATACATTGA,4.85
18,GCTAGCCGGCCATTTGGGTCACTCAATGACGGGC,1.1
19,TCATATAGGTAAACAGGTGCAAGTCCGTAAGTTA,0.0324
20,CGTCCAAGGTCAAGGTAAGTGAAAGAGACTCGAA,7.08

row,Sequence,PBM binding z-score
1,CCTTACGGGTCACAAGGTTATAGCACGACGAGCG,4.75
2,ACTATTAGTTGAGACGAGGCCAACCGATAGGTTG,0.272
3,TCTTGTAAATCAAAGGTTAAGAAAGCCGAAGCCT,0.692
4,TCATATAGGTAAACAGGTGAAAGTGCGTAAGTTA,0.552
5,CGTCCAAGATCAAAGGTCAGTGAAGAGATGACGG,4.54
6,CCTGCTAGGTCAATGGTCAGCTACAGCAGCTCGC,4.13
7,AGAGACAGGTGAGTGAAGGTAACTCAGCTGGACG,0.547
8,ATCTTTAGGTAAAGTTCAGTGAAAGATCGATAGA,2.45
9,TAGCCTAGGTCATGGGCCGGTATACCACGCGAAC,4.58
10,CCTAGCAGGCCAATCTGTGTCACTCAAGGCTTGA,0.279
11,CGGACTAGGTCAAGGACAGTGAATCTCCGCACGC,4.28
12,ATCTCTAGGTAACCAAGTTCCGTGAATGCCGAAC,0.215
13,CAAACTAGGTCAAGGTCACAGTCGGTTTGTGCCA,6.99
14,CTCGAAAGGTCGGTTGAGGTAAGTATACGGATAA,2.35
15,TCTCGGAGGGCACGAAGGTCAGAGCTTTCCAGAG,3.97
16,TCATATAGGTAAAAGGTGAAAGTCGGTGTGGTAA,1.17
17,CCGACTGGGGCATAAGCTTACCATAAGCCAGCCC,-0.313
18,CCGACTGGGGCAAAGGTTACTATACTCAGTACGA,1.37
19,AGTCAAAGTTCAGGACGAGGTAACCTAAAGCACG,4.86
20,CCAGACAGGTGTAAGGTAACTCAGTCTGGTACGC,-0.292
